# Measurements as given in PubChem BioAssay (EPA / NIEHS).
# Results filed as inconclusive are left out. Active and inactive are the calls of the source. How the source made its calls, unless noted: active means hit-call score of the fitted dose curve at least 0.9, where 1 is the maximum; inactive means score below 0.9.
# Key:
# [1] = biological target: Paired box protein Pax-6 (Homo sapiens) (UniProt P26367); test: ATG_Pax6_CIS: Attagene CIS-FACTORIAL HepG2 Assay for human Paired Box 6 (PAX6) (AID 2282956); details: HepG2 CIS-FACTORIAL PAX6 reporter transcription, RNA readout; actives raise or lower the signal
# Sequence of Paired box protein Pax-6 (Homo sapiens) (P26367 whole entry, looked up): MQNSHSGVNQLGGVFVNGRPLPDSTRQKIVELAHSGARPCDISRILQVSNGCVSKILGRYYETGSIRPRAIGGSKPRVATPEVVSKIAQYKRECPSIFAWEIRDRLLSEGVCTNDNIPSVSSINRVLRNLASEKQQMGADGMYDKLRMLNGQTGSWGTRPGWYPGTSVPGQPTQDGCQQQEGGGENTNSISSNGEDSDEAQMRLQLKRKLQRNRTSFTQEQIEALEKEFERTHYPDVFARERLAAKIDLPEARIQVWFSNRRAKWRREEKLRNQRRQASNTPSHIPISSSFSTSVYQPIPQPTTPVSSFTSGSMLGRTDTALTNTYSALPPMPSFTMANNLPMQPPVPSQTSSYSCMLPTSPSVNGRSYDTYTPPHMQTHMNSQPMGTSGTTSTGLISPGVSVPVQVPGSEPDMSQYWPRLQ
# Procedure, shortened: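 Multiplexed cis-reporter HepG2 system; 24 h treatment; reporter mRNA read by RT-PCR/CE fluorescence; bidirectional fit vs DMSO.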
# [2] = ATG_PXRE_CIS: Attagene CIS-FACTORIAL HepG2 Assay for human Pregnane X Receptor Element (PXRE) (AID 2282957); details: HepG2 Attagene CIS-FACTORIAL PXRE reporter, mRNA; actives raise or lower the signal
# Procedure, shortened: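 Transfect HepG2 with MRTUs (cis promoter elements); dose chemical, incubate 24 h; isolate RNA, RT with oligo(dT), PCR, 6-FAM label, HpaI cut, CE. Gain/loss fit vs DMSO.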
# [3] = ATG_Sox_CIS: Attagene CIS-FACTORIAL HepG2 Assay for human SRY-box transcription factor (SOX) (AID 2282960); details: HepG2 Attagene cis-factorial SOX reporter, mRNA; actives raise or lower the signal
# Procedure, shortened: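 HepG2 cells transiently transfected with cis-element-driven multiple reporter transcription units, dosed 24 h; reporter mRNA measured by RT-PCR, FAM labelling, HpaI digestion and capillary electrophoresis. Bidirectional fit versus DMSO baseline.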
# [4] = biological target: Transcription factor Sp1 (Homo sapiens) (UniProt P08047); test: ATG_Sp1_CIS: Attagene CIS-FACTORIAL HepG2 Assay for human Specificity Protein 1 (Sp1) (AID 2282961); details: HepG2 Sp1 cis-reporter transcription, actives raise or lower the signal
# Sequence of Transcription factor Sp1 (Homo sapiens) (P08047 whole entry, looked up): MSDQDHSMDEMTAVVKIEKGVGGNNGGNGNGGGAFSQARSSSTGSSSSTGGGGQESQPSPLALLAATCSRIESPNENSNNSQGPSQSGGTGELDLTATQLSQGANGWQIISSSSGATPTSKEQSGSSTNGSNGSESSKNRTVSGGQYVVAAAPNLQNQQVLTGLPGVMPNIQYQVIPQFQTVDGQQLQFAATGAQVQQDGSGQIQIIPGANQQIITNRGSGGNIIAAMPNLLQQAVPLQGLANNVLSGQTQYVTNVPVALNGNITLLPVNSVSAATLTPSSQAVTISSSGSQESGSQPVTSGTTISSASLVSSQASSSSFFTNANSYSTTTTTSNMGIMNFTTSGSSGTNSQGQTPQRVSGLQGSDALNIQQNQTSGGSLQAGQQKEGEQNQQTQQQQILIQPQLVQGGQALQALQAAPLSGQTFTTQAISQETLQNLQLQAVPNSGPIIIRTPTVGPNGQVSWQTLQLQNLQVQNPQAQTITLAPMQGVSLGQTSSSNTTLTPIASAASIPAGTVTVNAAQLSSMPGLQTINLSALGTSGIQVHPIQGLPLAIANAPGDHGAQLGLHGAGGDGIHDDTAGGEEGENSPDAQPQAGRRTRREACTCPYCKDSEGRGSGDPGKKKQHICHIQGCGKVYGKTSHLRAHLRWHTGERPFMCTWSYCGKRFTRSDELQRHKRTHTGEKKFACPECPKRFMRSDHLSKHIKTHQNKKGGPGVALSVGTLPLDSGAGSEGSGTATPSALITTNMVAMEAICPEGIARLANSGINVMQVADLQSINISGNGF
# Procedure, shortened: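 HepG2 cells transiently transfected with multiple reporter transcription units driven by cis-regulatory elements; Sp1-responsive reporter mRNA measured 24 h after dosing by RT-PCR and capillary electrophoresis fluorescence, fitted bidirectionally against DMSO baseline.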
# [5] = ATG_SREBP_CIS: Attagene CIS-FACTORIAL HepG2 Assay for human Sterol Regulatory Element Binding (SREBP) (AID 2282962); details: HepG2 Attagene cis-factorial SREBP reporter, mRNA; actives raise or lower the signal
# Procedure, shortened: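 mRNA induction of transfected cis-promoter reporters in HepG2 cells, 24 h post-dose. Detection: RT-PCR with 6-FAM-labelled products, HpaI digest, capillary electrophoresis. DMSO served as negative control and baseline.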
# [6] = biological target: Signal transducer and activator of transcription 3 (Homo sapiens) (UniProt P40763); test: ATG_STAT3_CIS: Attagene CIS-FACTORIAL HepG2 Assay for human Signal Transducer and Activator of Transcription 3 (STAT3) (AID 2282963); details: HepG2, Attagene cis-factorial STAT3 reporter transcription; actives raise or lower the signal
# Sequence of Signal transducer and activator of transcription 3 (Homo sapiens) (P40763 whole entry, looked up): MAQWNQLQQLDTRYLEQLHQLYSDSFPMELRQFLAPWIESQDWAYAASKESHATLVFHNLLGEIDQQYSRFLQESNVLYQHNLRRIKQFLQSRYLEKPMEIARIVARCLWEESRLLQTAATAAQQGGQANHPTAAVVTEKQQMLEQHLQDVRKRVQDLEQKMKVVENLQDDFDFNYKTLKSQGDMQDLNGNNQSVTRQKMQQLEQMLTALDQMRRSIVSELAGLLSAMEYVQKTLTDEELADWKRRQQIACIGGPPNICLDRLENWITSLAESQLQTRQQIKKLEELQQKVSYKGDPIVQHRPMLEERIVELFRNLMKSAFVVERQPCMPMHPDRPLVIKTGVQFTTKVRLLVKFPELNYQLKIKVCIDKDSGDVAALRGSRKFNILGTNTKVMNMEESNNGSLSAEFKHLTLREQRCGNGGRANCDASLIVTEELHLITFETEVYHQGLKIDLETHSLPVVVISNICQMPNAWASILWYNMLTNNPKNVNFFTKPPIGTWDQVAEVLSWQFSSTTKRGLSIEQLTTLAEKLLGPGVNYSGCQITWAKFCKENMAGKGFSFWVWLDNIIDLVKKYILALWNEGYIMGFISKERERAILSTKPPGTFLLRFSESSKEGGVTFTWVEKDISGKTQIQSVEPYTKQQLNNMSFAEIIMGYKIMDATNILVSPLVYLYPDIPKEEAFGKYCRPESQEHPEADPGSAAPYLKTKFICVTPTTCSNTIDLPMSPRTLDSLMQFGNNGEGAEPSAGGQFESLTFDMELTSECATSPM
# Procedure, shortened: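 Values derive from bidirectional fits relative to DMSO of reporter mRNA levels, measured by RT-PCR with capillary electrophoresis, in HepG2 cells carrying transiently transfected cis-regulated reporter units and exposed 24 h.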
# [7] = ATG_TA_CIS: Attagene CIS-FACTORIAL HepG2 Assay for human TA Basal Promoter (AID 2282964); details: HepG2 Attagene CIS-factorial TA basal promoter reporter; actives raise or lower the signal
# Procedure, shortened: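 Background-control readout: TA basal promoter reporter mRNA, fitted in both directions relative to DMSO. Measured by RT-PCR and capillary electrophoresis 24 hours after treating HepG2 human liver cells transiently carrying multiplexed cis-regulated reporter constructs.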
# [8] = ATG_TCF_b_cat_CIS: Attagene CIS-FACTORIAL HepG2 Assay for human T-Cell-Factor with beta-catenin (TCF/b-cat) (AID 2282965); details: HepG2 TCF/beta-catenin cis-reporter transcription, actives raise or lower the signal
# Procedure, shortened: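 HepG2, transient MRTU transfection, cis-element-driven reporters (endogenous TFs). 24 h compound exposure. Readout: reporter mRNA by RT-PCR + 6-FAM primer extension, HpaI digest, capillary electrophoresis. Gain/loss fit vs DMSO baseline.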
# [9] = ATG_TAL_CIS: Attagene CIS-FACTORIAL HepG2 Assay for human TAL Basal Promoter (AID 2282966); details: HepG2 Attagene cis-factorial TAL promoter reporter; actives raise or lower the signal;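 further: background control endpoint measuring basal TAL promoter reporter mRNA not a specific factor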
# Procedure, shortened: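 Fluorescence of labelled reporter cDNA fragments, resolved by capillary electrophoresis, gave the readout. Human HepG2 liver cells carried transiently transfected cis-element reporter units and were treated for 24 hours; activity was fitted bidirectionally against DMSO.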
# [10] = ATG_TGFb_CIS: Attagene CIS-FACTORIAL HepG2 Assay for human Transforming Growth Factor (TGF) (AID 2282967); details: HepG2 Attagene CIS TGFb reporter, mRNA transcription; actives raise or lower the signal
# Procedure, shortened: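 Endogenous TGFB1-linked transcription factor activity read as reporter mRNA via RT-PCR and capillary electrophoresis, 24 h after dosing transiently transfected HepG2 cells. Gain or loss of signal fitted relative to DMSO.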
# [11] = ATG_VDRE_CIS: Attagene CIS-FACTORIAL HepG2 Assay for human Vitamin D Receptor Element (VDRE) (AID 2282968); details: HepG2 VDRE cis-reporter transcription, actives raise or lower the signal
# Procedure, shortened: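 Cell-based multiplexed reporter format in human liver HepG2 cells, 24 h post-dose. Fluorescence from capillary electrophoresis of reporter cDNA gives the signal, with DMSO as negative control and baseline.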
# [12] = biological target: X-box-binding protein 1 (Homo sapiens) (UniProt P17861); test: ATG_Xbp1_CIS: Attagene CIS-FACTORIAL HepG2 Assay for human X-box Binding Protein 1 (XBP1) (AID 2282972); details: HepG2 XBP1 cis-element reporter, Attagene multiplex; actives raise or lower the signal
# Sequence of X-box-binding protein 1 (Homo sapiens) (P17861 whole entry, looked up, the tested form may be a part): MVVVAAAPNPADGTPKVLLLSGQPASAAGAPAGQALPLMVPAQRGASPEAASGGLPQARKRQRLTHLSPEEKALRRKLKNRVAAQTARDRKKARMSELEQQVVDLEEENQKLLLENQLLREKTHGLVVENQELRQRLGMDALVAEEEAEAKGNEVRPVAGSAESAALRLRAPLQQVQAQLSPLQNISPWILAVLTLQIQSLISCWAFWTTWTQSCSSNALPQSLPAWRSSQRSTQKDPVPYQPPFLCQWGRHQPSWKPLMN
# Procedure, shortened: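 Fluorescence-labelled cDNA fragments from reporter transcripts, separated by capillary electrophoresis, give the signal. Source: HepG2 cells transfected with promoter-driven reporter units, harvested 24 h post-dose. DMSO served as reference for bidirectional curve fitting.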
# [13] = ATG_M_19_TRANS: Attagene TRANS-FACTORIAL HepG2 Assay for M19 Transcription Factor (Internal Marker) (AID 2282974; active means hit-call score of the fitted dose curve at least 0.9, where 1 is the maximum); details: HepG2 Attagene TRANS-FACTORIAL M19 internal marker reporter
# Procedure, shortened: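 HepG2 cells transiently transfected with multiple GAL4-UAS reporter transcription units were exposed to chemicals for 24 h. Reporter mRNA was read by RT-PCR, 6-FAM primer extension, HpaI digestion and capillary electrophoresis; gain of signal fitted relative to DMSO.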
# [14] = biological target: Steroid hormone receptor ERR1 (Homo sapiens) (UniProt P11474); test: ATG_ERRa_TRANS: Attagene TRANS-FACTORIAL HepG2 Assay for human Estrogen-Related Receptor alpha (ERRa) (AID 2282971; active means hit-call score of the fitted dose curve at least 0.9, where 1 is the maximum); details: HepG2 Attagene TRANS reporter, ERRa transactivation
# Sequence of Steroid hormone receptor ERR1 (Homo sapiens) (P11474 whole entry, looked up, the tested form may be a part): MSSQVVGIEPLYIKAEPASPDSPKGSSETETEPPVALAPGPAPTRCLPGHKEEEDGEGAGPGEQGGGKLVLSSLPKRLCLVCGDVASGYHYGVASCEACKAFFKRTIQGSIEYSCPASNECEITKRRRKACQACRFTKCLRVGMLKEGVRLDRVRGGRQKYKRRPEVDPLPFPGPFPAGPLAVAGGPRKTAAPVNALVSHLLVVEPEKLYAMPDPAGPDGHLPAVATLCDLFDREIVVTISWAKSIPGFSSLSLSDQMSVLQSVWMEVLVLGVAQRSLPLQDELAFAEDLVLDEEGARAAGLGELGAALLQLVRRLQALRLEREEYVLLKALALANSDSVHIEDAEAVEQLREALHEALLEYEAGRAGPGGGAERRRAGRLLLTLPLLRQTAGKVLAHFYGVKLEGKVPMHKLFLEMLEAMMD
# Procedure, shortened: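 Reporter transcript induction was quantified by RT-PCR and capillary electrophoresis of FAM-labelled, HpaI-cut products after 24 h treatment of HepG2 cells carrying transiently transfected GAL4-UAS reporter units and an exogenous ERRa-Gal4 fusion; activity scored as increase over DMSO.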
# [15] = ATG_GAL4_TRANS: Attagene TRANS-FACTORIAL HepG2 Assay for GAL4 (Internal Marker) (AID 2282976; active means hit-call score of the fitted dose curve at least 0.9, where 1 is the maximum); details: HepG2 Attagene TRANS GAL4 internal marker reporter
# Procedure, shortened: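 First, HepG2 cells were transfected with reporter units under GAL4-UAS control. Next, they were treated with chemical for 24 h. Finally, RNA was reverse-transcribed, PCR-amplified, FAM-labelled and resolved by capillary electrophoresis, with induction scored against DMSO.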
# [16] = ATG_PPRE_CIS: Attagene CIS-FACTORIAL HepG2 Assay for human Peroxisome Proliferator-activated Response Element (PPRE) (AID 2282958); details: HepG2 PPRE cis-element reporter, Attagene transcription factor profiling; actives raise or lower the signal
# Procedure, shortened: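 HepG2 cells transiently transfected with multiplexed cis-element reporter units measure endogenous transcription factor activity. After 24 h compound exposure, reporter mRNA is quantified by RT-PCR, 6-FAM labeling, HpaI digestion and capillary electrophoresis; bidirectional fits are made against DMSO baseline.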
# [17] = ATG_RORE_CIS: Attagene CIS-FACTORIAL HepG2 Assay for human RAR-related Orphan Receptor Element (RORE) (AID 2282959); details: HepG2 Attagene cis-factorial RORE reporter, mRNA; actives raise or lower the signal
# Procedure, shortened: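 HepG2 cells transiently transfected with multiple cis-element reporter transcription units, exposed to chemical for 24 h. Reporter mRNA quantified by RT-PCR, 6-FAM primer-extension labeling, HpaI digestion and capillary electrophoresis; bidirectional fit versus DMSO baseline.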
# [18] = biological target: Nuclear receptor subfamily 1 group I member 3 (Homo sapiens) (UniProt Q14994); test: ATG_CAR_TRANS: Attagene TRANS-FACTORIAL HepG2 Assay for human Constitutive Androstane Receptor (CAR) (AID 2282969; active means hit-call score of the fitted dose curve at least 0.9, where 1 is the maximum;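 further: activators raise reporter mRNA above DMSO so AC50 marks induction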); details: HepG2 Attagene TRANS-FACTORIAL CAR reporter
# Sequence of Nuclear receptor subfamily 1 group I member 3 (Homo sapiens) (Q14994 whole entry, looked up, the tested form may be a part): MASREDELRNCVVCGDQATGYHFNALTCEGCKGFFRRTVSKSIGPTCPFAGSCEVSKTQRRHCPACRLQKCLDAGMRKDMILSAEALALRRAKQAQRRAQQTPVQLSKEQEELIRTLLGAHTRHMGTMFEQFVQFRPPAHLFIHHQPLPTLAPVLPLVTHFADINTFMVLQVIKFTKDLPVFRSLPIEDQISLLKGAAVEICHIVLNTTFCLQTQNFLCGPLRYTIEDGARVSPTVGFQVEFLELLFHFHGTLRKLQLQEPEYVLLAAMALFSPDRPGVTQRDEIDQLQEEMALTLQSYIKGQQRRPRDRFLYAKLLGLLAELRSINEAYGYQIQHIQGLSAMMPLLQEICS
# Procedure, shortened: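 HepG2 cells transiently transfected with GAL4-UAS reporter units; TRANS format reads activity of exogenous chimeric NR-Gal4 protein. After 24 h dosing, reporter mRNA quantified by RT-PCR, 6-FAM labelling and capillary electrophoresis; gain of signal fitted against DMSO.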
smiles,measurement,setting,value
CCC[CH2][Sn]([Cl])([CH2]CCC)[CH2]CCC,AC50,[1],678 nM (active)
same,outcome,[2],inactive
same,outcome,[3],inactive
same,AC50,[4],412 nM (active)
same,outcome,[5],inactive
same,outcome,[6],inactive
same,AC50,[7],698 nM (active)
same,AC50,[8],591 nM (active)
same,outcome,[9],inactive
same,outcome,[10],inactive
same,AC50,[11],412 nM (active)
same,AC50,[12],639 nM (active)
same,outcome,[13],inactive
CN(C)c1ccccc1,outcome,[1],inactive
same,outcome,[2],inactive
same,outcome,[3],inactive
same,outcome,[4],inactive
same,outcome,[5],inactive
same,outcome,[6],inactive
same,outcome,[7],inactive
same,outcome,[8],inactive
same,outcome,[9],inactive
same,outcome,[10],inactive
same,outcome,[11],inactive
same,outcome,[14],inactive
same,outcome,[12],inactive
same,outcome,[15],inactive
CCCCCCCCOC(=O)c1ccc(C(=O)OCCCCCCCC)c(C(=O)OCCCCCCCC)c1,outcome,[1],inactive
same,outcome,[2],inactive
same,outcome,[16],inactive
same,outcome,[3],inactive
same,outcome,[5],inactive
same,outcome,[6],inactive
same,outcome,[7],inactive
same,outcome,[8],inactive
same,outcome,[9],inactive
same,outcome,[10],inactive
same,outcome,[13],inactive
CCCSC(=O)N(CCC)CCC,outcome,[1],inactive
same,AC50,[2],27100 nM (active)
same,outcome,[17],inactive
same,outcome,[3],inactive
same,outcome,[4],inactive
same,outcome,[5],inactive
same,outcome,[6],inactive
same,outcome,[7],inactive
same,outcome,[8],inactive
same,outcome,[9],inactive
same,outcome,[10],inactive
same,outcome,[11],inactive
same,outcome,[18],inactive
same,outcome,[15],inactive
